Some test systems named below: BT-549 breast; MDA-MB-435 melanoma; MCF7 breast; HCT-116 colon; HCC-2998 colon; KM12 colon; SW-620 colon.
What all share (assay): NCI-60 one-dose screen, 48 h (100 = growth as untreated, 0 = no growth, -100 = all killed)
What all share (conditions): 10 µM unless noted

Molecules are shown by their SMILES. This is part of a sample that, as a whole, favours compounds with a hit. Of some 83,000 tested, about 20% had one in any assay.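 Values shown are percent growth following 48 h exposure of cells in 96-well plates to a single concentration of compound; below 10 was considered active.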 Values without a mark were called inactive. The source made the active and inactive calls.

Regarding `O=C(NCCNc1nccc(-c2c(-c3cccc(O)c3)nc3sccn23)n1)c1ccccc1O`, the growth was 45.7% in the test with BT-549 breast; 14.3% with MDA-MB-435 melanoma; 37% in the test with MCF7 breast; 25.9% with HCT-116 colon; 81% in the test with HCC-2998 colon; 46.7% in the test with KM12 colon.

As for `CN(C)c1ccc(/C=N/N=C(N)N)cc1`, the growth with BT-549 breast was 93.3%; in the test with MDA-MB-435 melanoma, -13.9% (active); in the test with SW-620 colon it was 37.4%; in the test with MCF7 breast, 31.9%; with HCT-116 colon, 52.8%; in the test with HCC-2998 colon, 68.2%. Besides, the growth with KM12 colon was 42.6%.

As to `CCC1S/C(=N\N=C(/C)c2cccs2)N(c2ccccc2)C1=O` (stereo not drawn), the growth is 112% in the test with BT-549 breast; 117% in the test with MDA-MB-435 melanoma; 96.1% in the test on SW-620 colon; 84.5% in the test on MCF7 breast; 90.2% in the test on HCT-116 colon; 121% with HCC-2998 colon. For the same compound, the growth in the test on KM12 colon was 115%.

Turning to `O=S(=O)(CCN1CCOCC1)Nc1cncc(-c2ccc3ncnc(Nc4ccc(F)c(Cl)c4)c3c2)c1`, the growth is 49.7% in the test with BT-549 breast; 87.2% with MDA-MB-435 melanoma; 90.2% in the test with SW-620 colon; 47.3% with MCF7 breast; 56.1% with HCT-116 colon; 74.4% in the test with HCC-2998 colon. In addition, the growth in the test on KM12 colon is 95.9%.

Regarding `O=C1c2ccccc2OC=C(c2ccccc2)N1CCCCN1CCCCC1`, the growth is 32.5% with BT-549 breast; 67.4% with MDA-MB-435 melanoma; 71.5% in the test with SW-620 colon; 38.6% in the test with MCF7 breast; 27.2% in the test with HCT-116 colon; 69.1% in the test with HCC-2998 colon. Besides, the growth in the test on KM12 colon was 49.2%.

Regarding `Cc1nccc2c3ccc(OCc4cn(-c5ccc(Br)cc5)nn4)cc3n(CCCc3ccccc3)c12`, the growth was 53.5% with BT-549 breast; 18.7% in the test on MDA-MB-435 melanoma; 2.21% (active) in the test with SW-620 colon; 12.5% in the test with MCF7 breast; 30.6% in the test with HCT-116 colon; 35.6% with HCC-2998 colon. The growth with KM12 colon was 8.07% (active).

Take `CC1(C)N=C(N)N=C(N)N1c1ccc(F)c(C(F)(F)F)c1`: the growth in the test on BT-549 breast is 61.5%; with MDA-MB-435 melanoma, 40.6%; in the test with SW-620 colon, 30.2%; with MCF7 breast, 26.8%; in the test on HCT-116 colon it was 19.8%; in the test on HCC-2998 colon, 34.3%. Besides, the growth in the test with KM12 colon was 27.2%.

Turning to `COc1ccc(-c2nn(-c3ccc(NC(=O)Nc4cc(C(F)(F)F)cc(C(F)(F)F)c4)cc3)cc2-c2ccncc2)cc1Cl`, the growth with BT-549 breast was 17.5%; in the test on MDA-MB-435 melanoma, 8.04% (active); in the test with SW-620 colon, 19.5%; with MCF7 breast, 15.5%; in the test with HCT-116 colon it was 2.45% (active); with HCC-2998 colon, 12.3%. The growth in the test on KM12 colon was 7.63% (active).

Regarding `O=c1nc(N2CCOCC2)oc2c(-c3cccc4ccccc34)cccc12`, the growth was 85.3% in the test with BT-549 breast; 101% in the test on MDA-MB-435 melanoma; 89.8% in the test with MCF7 breast; 96.7% with HCT-116 colon; 109% in the test on HCC-2998 colon; 87.3% in the test with KM12 colon.

In the case of `COCCNC(C(=O)c1ccccc1)c1ccccc1` (stereo not drawn), the growth with BT-549 breast was 97.6%; with MDA-MB-435 melanoma it was 103%; in the test with SW-620 colon it was 101%; in the test on MCF7 breast, 95.3%; with HCT-116 colon it was 99.9%; with HCC-2998 colon, 107%. In addition, the growth in the test with KM12 colon was 104%.

`O=C(O)c1cn(C2CC2)c2cc(N3CCN(C(=O)CSc4nc(NS(=O)(=O)c5ccccc5)cc(=O)[nH]4)CC3)c(F)cc2c1=O`: the growth in the test with BT-549 breast is 99%; with MDA-MB-435 melanoma, 90.1%; with SW-620 colon, 99.9%; with HCC-2998 colon, 91.7%; in the test with KM12 colon it was 91.6%.

As for `O=S1(=O)N(CCNc2nccc(-c3c(-c4cccc(O)c4)nc4sccn34)n2)CCN1Cc1ccccc1`, the growth in the test with BT-549 breast was 69.9%; in the test on MDA-MB-435 melanoma, 45.9%; in the test on SW-620 colon, 74.4%; in the test with MCF7 breast, 59.5%; in the test on HCT-116 colon it was 45.9%; with HCC-2998 colon, 109%. Besides, in the test with KM12 colon, the growth is 47.6%.

For `COc1ccc(C(=O)Cn2cnc3c(Nc4cc(C(=O)Nc5ccc(N6CCN(CCO)CC6)cc5)ccc4C)ncnc32)cc1`, the growth with BT-549 breast was 94.9%; in the test on MDA-MB-435 melanoma, 105%; in the test on SW-620 colon, 105%; with MCF7 breast, 87.1%; in the test with HCT-116 colon it was 97.3%; in the test with HCC-2998 colon it was 97.4%. Moreover, the growth in the test on KM12 colon was 99.4%.

In the case of `O=C1C(SCCO)=C(SCCO)C(=O)N1c1ccc(-c2ccccc2)cc1`, the growth in the test with MDA-MB-435 melanoma is 92.2%; in the test with SW-620 colon, -66.9% (active); with MCF7 breast it was 80.5%; with HCT-116 colon, 13.7%; with HCC-2998 colon, 79.8%; in the test with KM12 colon, 83.4%.

Take `CC1(C)N=C(N)N=C(N)N1c1cccc(CCCCc2ccccc2)c1`: the growth with BT-549 breast was -35.1% (active); in the test with MDA-MB-435 melanoma, -0.215% (active); in the test with MCF7 breast, 3.82% (active); in the test on HCT-116 colon, 2.07% (active); in the test with HCC-2998 colon, -9.45% (active); in the test on KM12 colon, -42.8% (active).

As to `O=C1OC(N(Cc2ccc(Cl)cc2)c2ccccc2)c2ccccc21` (stereo not drawn), the growth in the test with BT-549 breast is 103%; in the test with MDA-MB-435 melanoma, 109%; in the test on SW-620 colon, 101%; in the test with MCF7 breast, 94.9%; in the test on HCT-116 colon, 97%; in the test on HCC-2998 colon it was 102%. In the test on KM12 colon, the growth is 98.2%.

With `COc1ccc2c(c1)OC(N(C(C)=O)C(C)=O)=C(C#N)C2c1ccc(F)cc1` (stereo not drawn), the growth in the test on BT-549 breast is 38.1%; in the test with MDA-MB-435 melanoma, -29.2% (active); in the test with SW-620 colon, 20.9%; in the test on MCF7 breast, 17.8%; in the test with HCT-116 colon it was 25.5%; with HCC-2998 colon, 59.2%. The growth in the test with KM12 colon is 25.6%.

`Cc1ccc(N(CC2=NCCN2)c2cccc(O)c2)cc1`: the growth is 89.7% with BT-549 breast; 100% in the test on MDA-MB-435 melanoma; 93.9% in the test with MCF7 breast; 101% with HCT-116 colon; 103% in the test with HCC-2998 colon; 104% with KM12 colon.

`Cc1ccc(=O)n(-c2ccc(Br)cc2F)c1`: the growth with BT-549 breast was 94.5%; in the test on MDA-MB-435 melanoma, 100%; with SW-620 colon it was 103%; with MCF7 breast, 92.6%; with HCT-116 colon, 105%; with HCC-2998 colon, 106%. The growth in the test with KM12 colon is 103%.

With `O=C(Cn1c2ccccc2c2ccncc21)N/N=C/c1cc(O)c(O)c(O)c1`, the growth with BT-549 breast was 107%; in the test on MDA-MB-435 melanoma, 111%; with SW-620 colon it was 109%; in the test on MCF7 breast, 106%; in the test on HCT-116 colon it was 101%; with HCC-2998 colon, 105%. Also, the growth with KM12 colon is 95.3%.

The record behind these values is PubChem BioAssay (NCI).
